The source of these data is PubChem BioAssay (NCATS).

Results filed as inconclusive are left out. Values without a mark were called inactive. The source made the active and inactive calls. The call rests on the fitted dose curve; in most records, active means well fitted cell-killing curve with a large enough effect; inconclusive means small, poorly fitted or top-dose-only effect, or effect the other way; inactive means no such curve, though single readings can be large or run the other way.
Potency means the concentration at half of the fitted maximal effect.

A short description of the test: Quantitative High-Throughput drug screen in 47 multiple myeloma cell lines against the NCATS MIPE library collection: FR4_PLB cell viability assay (AID 1918924; further: nearly all actives have a fitted effect of over 35% in size). Conditions: FR4_PLB myeloma cells viability, CellTiter-Glo ATP, 48 h; series mostly up to 45.8 µM; viability (% of DMSO control): at the top concentration. The source says: PI: Beverly A. Mock Ph.D.
Laboratory of Cancer Biology and Genetics,
Center for Cancer Research, National Cancer Institute,
National Institute of Health, Bethesda, Maryland
Drug resistance and disease progression are common in multiple myeloma (MM) patients, underscoring the need for new therapeutic combinations. […] We hypothesized that effective combinations would reduce MYC expression and enhance p16 activity. […] These preclinical data identify potentially useful drug combinations for evaluation in drug-resistant MM and reveal potential mechanisms of combined drug sensitivity.
Described herein is the primary MIPE qHTS used to cherrypick compounds. Validated compounds were then further tested for potential synergistic activiy.
[1] Peat TJ, Gaikwad SM, Dubois W, Gyabaah-Kessie N, Zhang S, Gorjifard S, Phyo Z, Andres M, Hughitt VK, Simpson RM, Miller MA, Girvin AT, Taylor A, Williams D, D'Antonio N, Zhang Y, Rajagopalan A, Flietner E, Wilson K, Zhang X, Shinn P, Klumpp-Thomas C, McKnight C, Itkin Z, Chen L, Kazandijian D, Zhang J, Michalowski AM, Simmons JK, Keats J, Thomas CJ, Mock BA. Drug combinations identified by high-throughput screening promote cell cycle transition and upregulate Smad pathways in myeloma. Cancer Lett. 2023 Aug 1;568:216284. doi: 10.1016/j.canlet.2023.216284. Epub 2023 Jun 24. PMID: 37356470; PMCID: PMC10408729.
SEQUENCE No. (e.g., 1, 2, 3, etc.); […] (e.g., Cells, Incubation, Reagent, etc.); VALUE and DESCRIPTION.
1; Cells; 5 uL; white, solid bottom 1536-well Greiner assay plate.
2; Compounds; 23 nL; Kalypsis pin tool (Wako USA) equipped with a 1536-well pin head to transfer to the assay plates.
3; Incubation; 48 hours; 37C incubation.
4; Reagent;5uL; CellTiter Glo (Promega).
5; Detector; 425V; Luminescence; Viewlux PerkinElmer.
NOTES (numbers refer to Sequence numbers above)
1. The cell-based screening methods employed in this study were like those previously published. Briefly, the corresponding myeloma cell lines were screened in 1,536-well plates with 500 cells, 5-uL per well for inhibition of cell viability (assessed by measuring ATP levels with CellTiterGlo).
2. NCATS MIPE 4.0 library of approved and investigational drugs were added using the Kalypsis pin tool. Wells treated with DMSO only for 100% viability and media only wells for 0% viability were used as controls.
3. The assay plates were covered and incubated for 48 hours in a 37C, 5% CO2 incubator with controlled humidity.
4. After 48 hours, CellTilter-GloTM luminescent substrate mix (Promega) reagent was added to the assay plate and plates we incubated for 5 min at room temperature.
5. Signal was measured as median relative luminescence units on a ViewLux (PerkinElmer) multiplate reader.
[1] Heske CM, Davis MI, Baumgart JT, Wilson K, Gormally MV, Chen L, Zhang X, Ceribelli M, Duveau DY, Guha R, Ferrer M, Arnaldez FI, Ji J, Tran HL, Zhang Y, Mendoza A, Helman LJ, Thomas CJ. Matrix Screen Identifies Synergistic Combination of PARP Inhibitors and Nicotinamide Phosphoribosyltransferase (NAMPT) Inhibitors in Ewing Sarcoma. Clin Cancer Res. 2017 Dec 1;23(23):7301-7311. doi: 10.1158/1078-0432.CCR-17-1121. Epub 2017 Sep 12. PMID: 28899971; PMCID: PMC6636827.
(In general: ATP-based viability assays read luminescence as a measure of living cells.)
`CCCCc1nc2cc(C=CC(=O)NO)ccc2n1CCN(CC)CC`: the Potency is 83.3 nM (active).
For `COC(=O)C1=C(C)NC(C)=C(C(=O)OCCN2CCN(C(c3ccccc3)c3ccccc3)CC2)C1c1cccc([N+](=O)[O-])c1` (stereo not given), the “viability (% of DMSO control)” value was 125%.
Take `Nc1ccccc1NC(=O)c1ccc(CNC(=O)OCc2cccnc2)cc1`: the Potency is 2960 nM (active).
`c1nc2nc(Nc3ccc(N4CCOCC4)cc3)nc(NC3CCCCC3)c2[nH]1`: the Potency was 26400 nM (active).
Regarding `C[C@@]12O[C@@H](C[C@]1(O)CO)n1c3ccccc3c3c4c(c5c6ccccc6n2c5c31)CNC4=O`, the Potency was 6620 nM (active).
With `CC1(C)O[C@@H]2C[C@@H]3[C@H]4C[C@@H](F)C5=CC(=O)C=C[C@]5(C)[C@@]4(F)[C@@H](O)C[C@]3(C)[C@]2(C(=O)CO)O1`, the “viability (% of DMSO control)” value is 90.2%.
Turning to `CNC(=O)c1ccc(N2C(=S)N(c3cnc(C#N)c(C(F)(F)F)c3)C(=O)C23CCC3)cc1F`, the Potency was 14800 nM (active).
As to `Nc1nc(Nc2ccc(S(N)(=O)=O)cc2)nn1C(=O)c1c(F)cccc1F`, the Potency is 4180 nM (active).
On the same count and under the same terms, with `CCOc1cc2ncc(C#N)c(Nc3ccc(F)c(Cl)c3)c2cc1NC(=O)C=CCN(C)C` the figure was 7430 nM (active).
As to `O=C(c1cncc(Br)c1)N1CCC(N2CCCC2)CC1`, the “viability (% of DMSO control)” value was 126%.
Consider `O=C(O)c1ccc2c(c1)nc(Nc1cccc(Cl)c1)c1ccncc12`, for which the Potency is 5260 nM (active).
With `CC(=O)SC[C@@H](C)C(=O)N1CCC[C@H]1C(=O)N[C@@H](Cc1ccccc1)C(=O)O`, the “viability (% of DMSO control)” value is 105%.
As to `Nc1ncnc2c1c(-c1cnc3[nH]ccc3c1)nn2C1CCCC1`, the Potency was 662 nM (active).
As to `COc1cc(C(=O)N2CCC(N3CCN(C)CC3)CC2)ccc1Nc1ncc2c(n1)N(C)c1ccccc1C(=O)N2C`, the Potency was 3720 nM (active).
Still for that read-out and setting: with `Cc1nc(Nc2n[nH]c3c2CN(C(=O)N[C@H](CN(C)C)c2ccccc2)C3(C)C)c2sccc2n1` the figure was 833 nM (active); with `Cn1cc(-c2[nH]c3cc(NC(=O)[C@H](N)C4CCCCC4)cc4c3c2C=NNC4=O)cn1`, 296 nM (active).
`Nc1nc(-c2nn(Cc3ccccc3F)c3ncccc23)nc(N)c1N1CCOCC1`: the “viability (% of DMSO control)” value was 93.5%.
As to `CC(C)c1noc(N2CCC(COc3ccc(-c4ccc(S(C)(=O)=O)cc4)nc3)CC2)n1`, the Potency was 6620 nM (active).
`COc1cc(=C2C=c3ccccc3=N2)[nH]c1=Cc1[nH]c(C)cc1C`: the Potency was 1180 nM (active).
The same measure, in the same setting: in the case of `CNC(=O)c1ccccc1Nc1nc(Nc2ccc(N3CCOCC3)cc2OC)ncc1Cl` it was 13200 nM (active).
For `O=C(NC1CCNCC1)c1[nH]ncc1NC(=O)c1c(Cl)cccc1Cl`, the Potency was 83.3 nM (active).
In the case of `O=C1CCC[C@@H]2[C@H]3CCC[N+]4([O-])CCC[C@@H](CN12)[C@@H]34` (stereo not given in full), the “viability (% of DMSO control)” value was 114%.
Take `O=C(NCCS(=O)(=O)c1ccc(C(F)(F)F)cn1)c1ccc(Cl)cc1`: the “viability (% of DMSO control)” value is 132%.
Consider `C[C@H]1C[C@@H]2[C@@H]([C@@H](O)C[C@@]3(C)[C@H]2CC[C@]3(O)C(=O)CO)[C@@]2(C)C=CC(=O)C=C12`, for which the “viability (% of DMSO control)” value is 99.9%.
Turning to `CC(O)C1C(=O)N2C(C(=O)O)=C(SC3CNC(C(=O)N(C)C)C3)C(C)C12` (stereo not given), the “viability (% of DMSO control)” value is 109%.
Turning to `Cc1cc(C(=O)N2CCN(c3cccc(Cl)c3)CC2)n(-c2ccccc2)n1`, the Potency was 148 nM (active).
In the case of `O=c1c2ccccc2nc2n1CCc1c-2[nH]c2ccccc12`, the “viability (% of DMSO control)” value was 111%.
On to `Cn1c(=O)n(-c2ccc(C(C)(C)C#N)cc2)c2c3cc(-c4cnc5ccccc5c4)ccc3ncc21`, for which the Potency is 9.3 nM (active).
Regarding `Cc1ccc(C(N)=O)cc1Nc1nccc(-c2cn(C(C)C)c3cnccc23)n1`, the Potency was 9350 nM (active).
Still for that read-out and setting: in the case of `C=CCn1c(=O)c2cnc(Nc3ccc(N4CCN(C)CC4)cc3)nc2n1-c1cccc(C(C)(C)O)n1` it was 132 nM (active).
As for `CC[C@H]1CN2CCc3cc(OC)c(OC)cc3[C@H]2C[C@@H]1C[C@@H]1NCCc2cc(OC)c(OC)cc21`, the Potency was 372 nM (active).
As for `CCCCCN(CCC12CC3CC(CC(C3)C1)C2)C(=O)NCCCc1ccncc1`, the Potency is 18700 nM (active).
On to `CC(C)c1cc(C(=O)N2Cc3ccc(CN4CCN(C)CC4)cc3C2)c(O)cc1O`, for which the Potency is 296 nM (active).
Regarding `COCCOc1ccc2c(c1)ncn2-c1ccc2cccc(N3CCC(N)CC3)c2n1`, the Potency was 10500 nM (active).
As to `CCc1c2c(nc3ccc(O)cc13)-c1cc3c(c(=O)n1C2)COC(=O)[C@]3(O)CC`, the Potency is 590 nM (active).
Consider `c1ccc2c(CCNc3ccc(Nc4ccncc4)cc3)c[nH]c2c1`, for which the “viability (% of DMSO control)” value was 59.2%.
Regarding `COc1cc2c(cc1-c1c(C)noc1C)ncc1[nH]c(=O)n([C@H](C)c3ccccn3)c12`, the Potency was 833 nM (active).
Still for that read-out and setting: with `Cc1cc(Nc2cc(CN3CCOCC3)c3nc(C)c(Cc4ccc(Cl)cc4F)n3n2)n[nH]1` the figure was 7430 nM (active).
On to `CC(C)CC(=O)Nc1n[nH]c2c1CN(C(=O)C1CCN(C)CC1)C2(C)C`, for which the Potency was 1660 nM (active).
In the case of `NC(=O)c1cccc2cn(-c3ccc([C@@H]4CCCNC4)cc3)nc12`, the “viability (% of DMSO control)” value is 78.5%.
